What all share (assay): DAPPL (digital affinity profiling via proximity ligation, sequencing); 10 mM Tris-HCl pH 7.5, 50 mM NaCl, 1 mM DTT, 4% glycerol, room temperature, 30 min; GST-TFs on glutathione beads, 16-mer random dsDNA library, 0.1% formaldehyde crosslink after washing; high values mean tight binding
Conditions in all cases: protein: recombinant; tags: N-terminal GST; dsDNA, one strand shown

In one experiment the target is T1, ELK1 (Homo sapiens, UniProt P19419 1-428).
T1 sequence: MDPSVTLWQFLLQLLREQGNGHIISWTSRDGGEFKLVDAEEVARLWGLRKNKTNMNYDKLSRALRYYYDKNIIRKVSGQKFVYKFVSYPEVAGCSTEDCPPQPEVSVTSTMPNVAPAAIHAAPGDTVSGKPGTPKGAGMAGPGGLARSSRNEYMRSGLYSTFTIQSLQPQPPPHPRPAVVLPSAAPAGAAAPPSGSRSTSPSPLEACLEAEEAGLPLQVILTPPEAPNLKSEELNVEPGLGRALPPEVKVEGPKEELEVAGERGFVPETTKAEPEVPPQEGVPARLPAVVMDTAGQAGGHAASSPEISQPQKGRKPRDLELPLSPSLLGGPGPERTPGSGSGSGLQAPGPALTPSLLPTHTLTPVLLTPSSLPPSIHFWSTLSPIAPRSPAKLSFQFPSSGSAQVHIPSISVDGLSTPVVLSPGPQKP
The method, boiled down:
(§1)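 A tag-only sample was pooled with DNA-barcoded human transcription factors that had been expressed in yeast as GST fusions and captured on glutathione beads. The pools were incubated for 30 min at room temperature with 200 nmole of a random double-stranded 16-mer DNA library in Tris/NaCl/DTT/glycerol buffer, then washed, crosslinked with 0.1% formaldehyde, proximity-ligated (BsaI/T4 ligase, 1 h, 37 °C), PCR-amplified and sequenced on an Illumina NextSeq500. Binding signal is each hexamer's read frequency for a factor divided by its frequency for the tag-only sample.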

Another experiment concerns the target T2, EHF (Homo sapiens, UniProt Q9NZC4 1-300).
T2 sequence: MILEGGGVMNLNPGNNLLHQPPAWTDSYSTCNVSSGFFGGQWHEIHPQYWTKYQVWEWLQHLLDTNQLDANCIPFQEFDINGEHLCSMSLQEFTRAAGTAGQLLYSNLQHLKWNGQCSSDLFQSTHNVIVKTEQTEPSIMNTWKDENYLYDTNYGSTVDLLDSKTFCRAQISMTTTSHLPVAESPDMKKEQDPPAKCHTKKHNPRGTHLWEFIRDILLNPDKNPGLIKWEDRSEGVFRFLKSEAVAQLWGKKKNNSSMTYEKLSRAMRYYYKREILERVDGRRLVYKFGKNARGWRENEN
The method, boiled down: as §1

The target in a further experiment is SPIB (Homo sapiens, UniProt Q01892 1-262). An outline of the steps:
as §1

The target of the next experiment is ETV5 (Homo sapiens, UniProt P41161 1-510). An outline of the steps:
as §1

The target of a further experiment is T3, SPIC (Homo sapiens, UniProt Q8N5J4 1-248).
T3 sequence: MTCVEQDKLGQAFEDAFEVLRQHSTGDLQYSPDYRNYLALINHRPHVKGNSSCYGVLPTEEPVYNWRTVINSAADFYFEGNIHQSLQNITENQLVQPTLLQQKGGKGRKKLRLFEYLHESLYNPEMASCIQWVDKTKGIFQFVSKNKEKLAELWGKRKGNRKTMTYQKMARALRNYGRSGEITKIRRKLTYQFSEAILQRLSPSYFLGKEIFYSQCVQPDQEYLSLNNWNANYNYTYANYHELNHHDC
An outline of the steps:
as §1

The target in a further experiment is T4, ELK4 (Homo sapiens, UniProt P28324-2 1-405).
T4 sequence: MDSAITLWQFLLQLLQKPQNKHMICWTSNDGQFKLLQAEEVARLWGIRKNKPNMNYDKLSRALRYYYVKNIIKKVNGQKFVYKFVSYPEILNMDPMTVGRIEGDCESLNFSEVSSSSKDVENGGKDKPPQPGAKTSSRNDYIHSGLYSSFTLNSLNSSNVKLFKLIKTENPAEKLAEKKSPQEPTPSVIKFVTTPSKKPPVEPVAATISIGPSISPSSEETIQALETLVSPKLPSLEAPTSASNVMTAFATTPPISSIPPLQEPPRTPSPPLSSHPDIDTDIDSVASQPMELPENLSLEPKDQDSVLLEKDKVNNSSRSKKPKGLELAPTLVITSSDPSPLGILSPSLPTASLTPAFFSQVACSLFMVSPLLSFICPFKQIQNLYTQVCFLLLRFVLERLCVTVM
The method, boiled down:
as §1

Another experiment has as its target T5, ETV3L (Homo sapiens, UniProt Q6ZN32 1-361).
T5 sequence: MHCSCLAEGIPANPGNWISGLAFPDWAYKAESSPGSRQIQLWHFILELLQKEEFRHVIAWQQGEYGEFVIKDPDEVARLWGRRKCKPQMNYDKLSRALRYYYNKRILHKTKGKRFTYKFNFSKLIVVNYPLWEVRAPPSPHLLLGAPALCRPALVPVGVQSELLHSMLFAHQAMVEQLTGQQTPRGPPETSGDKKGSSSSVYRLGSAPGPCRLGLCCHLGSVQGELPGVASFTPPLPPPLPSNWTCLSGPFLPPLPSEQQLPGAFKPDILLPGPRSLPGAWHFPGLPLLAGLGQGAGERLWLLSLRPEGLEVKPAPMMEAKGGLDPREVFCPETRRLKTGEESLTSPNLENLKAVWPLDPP
The method, boiled down: as §1

The next experiment has as its target T6, ETV3 (Homo sapiens, UniProt P41162-2 1-143).
T6 sequence: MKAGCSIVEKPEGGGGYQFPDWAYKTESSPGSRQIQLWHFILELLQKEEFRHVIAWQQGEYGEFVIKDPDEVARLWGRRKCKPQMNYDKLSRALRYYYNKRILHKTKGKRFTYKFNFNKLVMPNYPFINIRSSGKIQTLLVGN
The method, boiled down: as §1

Sequence of SPIB (Q01892 whole entry): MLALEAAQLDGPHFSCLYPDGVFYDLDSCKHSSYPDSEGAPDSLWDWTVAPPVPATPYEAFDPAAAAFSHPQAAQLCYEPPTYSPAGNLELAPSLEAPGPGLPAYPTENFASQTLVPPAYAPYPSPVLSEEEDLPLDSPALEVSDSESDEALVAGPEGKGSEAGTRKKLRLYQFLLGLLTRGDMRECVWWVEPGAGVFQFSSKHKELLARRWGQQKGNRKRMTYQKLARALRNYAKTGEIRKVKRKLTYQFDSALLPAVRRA
Sequence of ETV5 (P41161 whole entry): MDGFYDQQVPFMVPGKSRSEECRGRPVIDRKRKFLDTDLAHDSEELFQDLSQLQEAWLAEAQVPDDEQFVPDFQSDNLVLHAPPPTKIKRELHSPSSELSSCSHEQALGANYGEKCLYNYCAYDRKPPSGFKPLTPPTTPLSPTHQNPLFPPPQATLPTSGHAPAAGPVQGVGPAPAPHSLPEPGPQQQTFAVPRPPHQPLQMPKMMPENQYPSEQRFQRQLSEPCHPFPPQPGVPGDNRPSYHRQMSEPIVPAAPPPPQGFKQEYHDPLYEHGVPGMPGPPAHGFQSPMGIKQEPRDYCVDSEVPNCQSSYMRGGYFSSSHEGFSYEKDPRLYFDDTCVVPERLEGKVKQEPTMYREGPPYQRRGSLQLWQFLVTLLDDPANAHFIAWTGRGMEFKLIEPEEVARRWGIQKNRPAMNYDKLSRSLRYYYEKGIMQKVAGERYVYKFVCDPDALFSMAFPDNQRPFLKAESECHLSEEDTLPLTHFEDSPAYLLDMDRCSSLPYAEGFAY

Take CAGTTC: the binding signal was 1.05 fold enrichment (6-mer frequency, TF over GST control) in the experiment with ELK1; 1.02 fold enrichment (6-mer frequency, TF over GST control) with EHF; 1.04 fold enrichment (6-mer frequency, TF over GST control) with SPIB; 1.04 fold enrichment (6-mer frequency, TF over GST control) with ETV5; 1.17 fold enrichment (6-mer frequency, TF over GST control) with SPIC; 1.07 fold enrichment (6-mer frequency, TF over GST control) in the experiment with ELK4. The binding signal was 1.05 fold enrichment (6-mer frequency, TF over GST control) with ETV3L and 1.13 fold enrichment (6-mer frequency, TF over GST control) with ETV3.

The record behind these values is publication PMC7862700, “An all-to-all approach to the identification of sequence-specific readers for epigenetic DNA modifications on cytosine”.
